± gives the standard deviation of the averaged measurements. Over roughly 25,000 sequences, “ln(normalized median fluorescence intensity)” has its median near 8.9; the highest 2% begin near 10. The full list was thinned out, with the highest values kept by preference.
system: PfAP2-LT AP2 domain (GST-tagged); assay: gcPBM binding intensity (ln(normalized median fluorescence intensity)); higher = stronger DNA binding
How it was run: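 Probes on an Agilent 4 × 180k array were primer-extended, double-stranded and 36 bp long, taken from intergenic genomic regions, with negative controls added. GST-tagged P. falciparum DNA-binding domains from E. coli, about 25 μg on average, were applied to the array for 1 h in 1× PBS containing 1% milk, 0.2 mg/ml BSA, 0.5% salmon testes DNA and 0.03% Triton X-100. Binding intensity, obtained after Alexa488 anti-GST antibody detection and a 488 nm scan, is the highest Masliner-normalised natural-log median intensity across replicate spots of either probe orientation.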

Sequence	gcPBM binding intensity (ln)
AAAATTGGTGAAAATGAAAATATGATTATATGTATA [XGTACX_negctrl_site505]	8.56 ± 0.53
CACTAAAATAGACACACACACACACGGATATAAATA [CACACA_site7873]	10.3 ± 0.29
ATATTAAGGTTTATATTTTAACTTATTATTTTATTC [CACACA_negctrl_site795]	8.7 ± 0.49
GGAGCACCCAGACACACACACACATATATATATATA [CACACA_site336]	10.4 ± 0.19
AATGTGCAAACAAACTGTACTTTTTTTTTTTTTTTT [XGTACX_site928]	8.86 ± 0.26
TATTCCCCCAAACACACACACACACCCACATACCAC [CACACA_site2304]	10.5 ± 0.13
CATACATAGAAACACACACACACACCCACCCACAAA [CACACA_site494]	10.19 ± 0.028
AAAAAATGCGACATGTGTACACATATATATATATAT [XGTACX_site1679]	9.81 ± 0.3
CATACAGATGGACACACACACACACCCACAGACAAA [CACACA_site4431]	9.93 ± 0.36
GAATAATATGGACATACACACATATACATACATATA [CACACA_site2114]	9.27 ± 0.39
GTAAATTATATAACAAATAAAAATGTACATATATAT [CACACA_negctrl_site408]	8.88 ± 0.46
GGAATAACCGGACACACACACACATATATATATATA [CACACA_site5874]	10.39 ± 0.057
TAAGACATGATATATACACACCTTGTTTTAATTTTC [CACACA_site5282]	8.86 ± 0.45
TTTTTTTTTTTTTTTTGTACACATAATATGAATAAT [XGTACX_site2661]	8.57 ± 0.32
ATGGGACATATATATACACACATATATATATATATA [CACACA_site1202]	9.96 ± 0.24
AAAAAAAACACGCGCACACACACACCCACAGACACA [CACACA_site5253]	10.2 ± 0.14
CATATACGCAAACACACACACATATATATATATATA [CACACA_site501]	10.3 ± 0.27
TAATTTTTCCAACTTTGTACAGATATATTAATAAAA [XGTACX_site7856]	8.13 ± 0.35
TAATGGAGAAAAAAAAAACACACGGTACATTCAAAG [CACACA_site3117]	9.01 ± 0.46
TTATCTCTACAAAGTGCACACACGTAAAAACATATA [CACACA_site3957]	9.09 ± 0.35
AATCTGATTTGTATATGTACACAAATATTTTTATTT [XGTACX_site5295]	8.99 ± 0.53
ACCATGAAAATATTATGTACATATGTATTATATATA [XGTACX_site408]	8.87 ± 0.33
ATAAAAAAAGGACACACACACATATATATATATATA [CACACA_site5662]	10.46 ± 0.05
ACATATATATATAAATATATATATATATAAATATAT [CACACA_negctrl_site895]	9.03 ± 0.28
AATATAAGAAAAATAACACACACATAAACATATATA [CACACA_site8899]	9.54 ± 0.35

Sequence	gcPBM binding intensity (ln)
TTATTTACAACTTCAAATTATGTGTAATACTACTAT [CACACA_negctrl_site741]	8.73 ± 0.52
AAACAAAAAAAATAAGCACACATATATATATATATA [CACACA_site8173]	9.6 ± 0.57
CATAAAATATAAAACACACACACATATATATATATA [CACACA_site223]	10.1 ± 0.28
CATATAAATAGACACACACACACATATAAATAAATA [CACACA_site7156]	10.1 ± 0.4
GTTACACCAACAAACACACACACACCCACCCACAAA [CACACA_site2427]	10.3 ± 0.16
TACAGACAGAAATGCACACACATATATATATATATA [CACACA_site2283]	10.2
TAAAAGTAAAGACATGCATGCATTGGTATCTTTTAC [TGCATGCA_site665]	8.95 ± 0.35
CTGTTTTTGTTTTAAAGTACATTGTTCAATATACAT [XGTACX_site5288]	8.82 ± 0.43
ACCATTTGTAGGTAAACACACATTATTATTAATATC [CACACA_site2635]	8.93 ± 0.4
ATTATAACACCTCCCCCCCTTTTTTTATGAAGACCA [CACACA_negctrl_site1043]	10.1 ± 0.4
CGAAAAAATAAAAAAAAAATAAAATAAAATAAATAA [TGCATGCA_negctrl_site278]	8.56 ± 0.59
CAATATAAAAAACACACGCACACAAAAAAAAAAAAA [CACACA_site3521]	9.46 ± 0.42
ATATATATATATATATGTACATATACACATGTGTGC [XGTACX_site168]	10.14 ± 0.099
CGTACATAATTTTAATCACACACAAACAAACACATA [CACACA_site7947]	9.42 ± 0.34
ATAATATGAAAACACACACACACACCCAAAAAAAAA [CACACA_site2011]	10.1 ± 0.15
AACATTATAAGACACACACACACATATATATATATA [CACACA_site8259]	10.3 ± 0.3
CATATATACTCATACACACACACACCGACACAGACA [CACACA_site5026]	9.84 ± 0.17
AAAACATACATATATACACACATATATATATATATA [CACACA_site1852]	9.97 ± 0.53
TACATATGAAAATACACACATACATACATATATATA [CACACA_site1673]	9.21 ± 0.34
AATAGAATAATCCTTACACACACACGCGCACGAATA [CACACA_site6365]	9.78 ± 0.31
TATATTATTTATATTTGTACACAGCGATATGAAATA [XGTACX_site987]	8.56 ± 0.46
TATAAAAGGAAACACACACACATATATATATATATA [CACACA_site939]	10.2 ± 0.32
ACCATACATACATACACACACACACGCATATTTATA [CACACA_site7386]	10.1 ± 0.29
TATTGCCCTTGACACACACACATATAAATAAATATA [CACACA_site7220]	9.34 ± 0.44
TAATATCAAACCTATAGTACATAAGGTATAAAAAAG [XGTACX_site3533]	8.86 ± 0.44

Sequence	gcPBM binding intensity (ln)
TTATATAAAGAATGTACACACAGAAATGCACCCACA [CACACA_site2282]	9.39 ± 0.2
TTCAAAATAAAAAATTCACACACATATATATATATA [CACACA_site8653]	9.44 ± 0.17
AAAAAAAACAGACACACACACAAATACATACACAAA [CACACA_site705]	9.72 ± 0.31
AACAATATATTGATATTATTTTAAGTGATTATATAT [XGTACX_negctrl_site205]	8.57 ± 0.33
TAAATAAAAAAACACACACACATATATATATATATA [CACACA_site2269]	10.2 ± 0.36
TTGTAAGAAAAACACACACACACATATATATATATA [CACACA_site795]	10.1 ± 0.014
TATACTCAGAAACACACACACACACCCAAAAAAAAA [CACACA_site4434]	10.1 ± 0.35
CACCCATAGAAACACACACACGCATAAAAAAAAAAA [CACACA_site1513]	9.56 ± 0.37
AATAAACATAAATACACACACAAAAAAAAAAACATA [CACACA_site4396]	9.64 ± 0.33
AAAAATTTTAATTAGGAACACACATATATATATATA [CACACA_site9016]	9.48 ± 0.42
ACAGAAAAAAGACACACACACATAATATACATACAT [CACACA_site6991]	10.1 ± 0.42
CAATCAAAGAAACACACACACACCTAAACATAAAAG [CACACA_site2756]	10.2 ± 0.33
ATAAAAAAAAGAAAAACACACACATATATATATATA [CACACA_site8243]	9.77 ± 0.27
AAATATAATAAAATGACACACGCATATATATATATA [CACACA_site8900]	9.775 ± 0.064
AAAGAAAAAAAAAACACACACACACCCATTCAATAT [CACACA_site38]	10.29 ± 0.035
ATATAATATATATATAAACACACAAAAAAAATTATA [CACACA_site8434]	8.97 ± 0.45
AAAATAACGAGTCAAACACACATATATATATATATA [CACACA_site2039]	10.1 ± 0.2
CACTAAAATAAACACACACACACACCGATATATATA [CACACA_site9379]	9.96 ± 0.014
TTCTTTTTTCAACACACACACACAAGAAAATATATA [CACACA_site9019]	9.51 ± 0.16
GACGACTATATTAATTGTACTCAATTTAAGCATAAT [XGTACX_site2750]	8.72 ± 0.35
AAACAAAAAAATTGAAATAAAATGAAGTAAATGAAC [TGCATGCA_negctrl_site129]	8.9 ± 0.66
AAAAAAATGAAACACACACACACATATATATATATA [CACACA_site1043]	10.1 ± 0.085
TATATATATATAATGTGTACACAAATATATATTATA [XGTACX_site8786]	8.8 ± 0.37
TATTAAACTGGACACACACACACACCCATATATAAA [CACACA_site4579]	10.15 ± 0.021
CAAACACCCAAACACACACACACATACATACATACA [CACACA_site8044]	9.98 ± 0.15

Sequence	gcPBM binding intensity (ln)
CATACACCCAGACACACACACATATATATATATATA [CACACA_site634]	10.3 ± 0.17
AAAAAAAAAAAACACACACACACACCGATACATACA [CACACA_site8849]	10.4 ± 0.085
TAGATACATAAACACACACACACATACATATATACA [CACACA_site9139]	10.2 ± 0.23
TATTTTTCCATATGCACACACACCGTATCTAGAATA [CACACA_site6654]	9.47 ± 0.37
AAACAAAATGGTAACACACACATATATATATATATA [CACACA_site1939]	10.09 ± 0.021
TATAATATAAGGATCACACACAAACAGACATATATA [CACACA_site557]	9.49 ± 0.37
AAATTATGTGCCAATACACACACACCGATATATATA [CACACA_site8050]	9.92 ± 0.21
AAAAAAAAAAAAAACACACACATACACCCAAAAATG [CACACA_site4223]	9.66 ± 0.24
ATTATATAAGTACACAAACAAGTATGAGATTCAAAA [GTGCAC_negctrl_site119]	8.88 ± 0.5
TTATTATTTTATAACACACACATATATATTATATCT [CACACA_site1434]	9.11 ± 0.35
ATGAATAAAAAAGGTGGTACATATATATATATATAT [XGTACX_site7893]	9.82 ± 0.11
ATAAATGACAGACACACACACAAAAAAAAAAAACAA [CACACA_site2626]	9.84 ± 0.57
CACAAACAAAGACACACACACACACGCACAAAAATG [CACACA_site7193]	10.3 ± 0.21
AGTACAGACATAGACACACACACACCCATAAAAAAA [CACACA_site1515]	9.99 ± 0.45
TCTCCTTGTTCCTTTTTTTTAAAAAAAAACATTAAA [CACACA_negctrl_site679]	8.47 ± 0.52
TACGCTCCCAGACACACACACACACCGATATAATAT [CACACA_site8098]	9.89 ± 0.23
TATAAAAAGCATAACACACACATGTCAATATATATA [CACACA_site1111]	9.31 ± 0.35
AAAATGAACAAACACACACACATATATATATATATA [CACACA_site2403]	10.27 ± 0.057
AAAATACACGCATACACACACACACCCACCCATATA [CACACA_site639]	10.4 ± 0.14
ATATGCTATTTACTAGTGCAAAATATTTAAAATATG [GTGCAC_site9517]	8.61 ± 0.36
ACATACACATATACATGTACATATATATATATATAT [XGTACX_site5082]	9.68 ± 0.3
TCTAACATATAATATTCACACACATATATATATTAT [CACACA_site8236]	9.21 ± 0.43
ATAAATAAAAAACACACACACACACCCAAAAAAAAA [CACACA_site2624]	9.88 ± 0.3
ATAATGAAAAGGAACATACACACCCCATATAAATAT [CACACA_site3442]	9.61 ± 0.12

Reference: the supplement of paper PMC11417369
